Each structure is given as a SMILES string. Unmarked numbers belong to inactive results. Rule as the data show it: active = inhibition above about 50%; inactive = the rest.

The target in this assay is Prolyl endopeptidase-like (Mus musculus) (UniProt Q8C167). The experiment in a line: purified PREPL inhibitors, PREPL inhibitor project, biochemical, gel-based competitive ABPP, fluorescence, HTS hits (AID 624481). The note with it: at 20 µM, active compounds read high.
Prolyl endopeptidase-like (Mus musculus), sequence (Q8C167 whole entry, looked up): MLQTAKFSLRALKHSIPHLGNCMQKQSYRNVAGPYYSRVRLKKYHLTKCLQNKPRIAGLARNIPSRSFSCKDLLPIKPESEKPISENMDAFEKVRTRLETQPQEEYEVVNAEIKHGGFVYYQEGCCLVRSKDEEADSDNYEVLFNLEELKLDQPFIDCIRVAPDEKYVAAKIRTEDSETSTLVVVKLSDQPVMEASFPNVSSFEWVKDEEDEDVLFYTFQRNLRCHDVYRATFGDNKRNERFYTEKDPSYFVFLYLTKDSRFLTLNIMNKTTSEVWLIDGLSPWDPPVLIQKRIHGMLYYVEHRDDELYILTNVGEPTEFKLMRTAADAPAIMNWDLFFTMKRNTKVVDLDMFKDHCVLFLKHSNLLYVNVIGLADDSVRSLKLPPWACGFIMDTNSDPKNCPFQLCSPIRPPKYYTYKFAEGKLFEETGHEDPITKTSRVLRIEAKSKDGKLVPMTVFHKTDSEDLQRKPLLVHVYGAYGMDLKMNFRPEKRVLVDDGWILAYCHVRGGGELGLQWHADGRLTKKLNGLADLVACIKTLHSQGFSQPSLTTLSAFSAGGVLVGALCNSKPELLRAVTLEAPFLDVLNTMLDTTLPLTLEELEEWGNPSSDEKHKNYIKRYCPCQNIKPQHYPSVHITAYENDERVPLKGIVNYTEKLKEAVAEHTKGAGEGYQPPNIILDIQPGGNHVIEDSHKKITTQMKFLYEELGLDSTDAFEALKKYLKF
Consider `CN1CCN(C(=O)C2=C[C@@H](c3ccc(C(F)(F)F)cc3)C[C@@H](OCc3ccc(CO)cc3)O2)CC1`, for which the inhibition (in general, the drop in the measured response relative to a control, in per cent) was -83%.

Turning to `CCn1c2ccccc2c2cc(CNCc3ccc(OC)cc3OC)ccc21`, the inhibition was -93%.

Turning to `O=c1[nH]c2ccc(NCc3ccccc3OCc3ccc(Cl)cc3)cc2[nH]1`, the inhibition was -43%.

For the compound `O=C1N/C(=C/c2ccc(N3CCOCC3)cc2)C(=O)N1Cc1ccc(F)cc1`, the inhibition was -30%.

For the compound `CN(C)c1ccc(NC(=O)c2cccc(C(=O)Nc3ccc(N(C)C)cc3)n2)cc1`, the inhibition is -170%.

For `Cc1cccc(OCC(=O)Nc2ccc(N3CCN(C(=O)c4ccccc4)CC3)cc2)c1`, the inhibition was -12%.

Regarding `C#CCOCCOCCOCCNc1nc(N2CCN(C(=O)CCCCCCCCCCNC(=O)[C@H](CCCCN)n3cc(C)nn3)CC2)nc(N2CCN(C(=O)CCCCCCCCCCNC(=O)[C@H](CCCN=C(N)N)n3cc(C[C@@H](C)CC)nn3)CC2)n1`, the inhibition was -58%.

As for `COc1ccc(NCc2nn(CC(=O)c3ccc(Br)cc3)c3[n+]2CCCCC3)cc1`, the inhibition was -48%.

Take `CNC(=S)N1N=C(c2ccc(C)cc2)CC1c1ccc(N(C)C)cc1` (configuration not stated): the inhibition is -85%.

Turning to `C#CCOCCOCCOCCNc1nc(N2CCN(C(=O)[C@H](Cc3cc4ccccc4[nH]3)n3cc([C@@H](N)C(C)CC)nn3)CC2)nc(N2CCN(C(=O)[C@H](Cc3cc4ccccc4[nH]3)n3cc([C@@H](N)Cc4ccc(O)cc4)nn3)CC2)n1` (some centres not stated), the inhibition is -104%.

For `Cc1cccn2c(=O)c3cc(C(=O)NCCc4ccccc4)c(=N)n(CCCn4ccnc4)c3nc12`, the inhibition is -33%.

On to `Cc1cccc(C2CC(c3ccc(Cl)cc3)Nc3nc(N)nn32)c1` (configuration not stated), for which the inhibition was -60%.

On to `CC(C)(C)Nc1nc(-c2ccccn2)nc2ccccc12`, for which the inhibition is -31%.

Take `COc1ccc(C(=O)c2coc3ccc(O)c(CN4CCOCC4)c23)cc1`: the inhibition was -78%.

Turning to `c1ccc(CCNc2nc(-c3ccccn3)nc3ccccc23)cc1`, the inhibition is -127%.

As to `Cc1ccc2nc3c(cc(C(=O)NCCc4ccccc4)c(=N)n3CCCN3CCOCC3)c(=O)n2c1`, the inhibition is -43%.

Turning to `C#CCOCCOCCOCCNc1nc(N2CCN(C(=O)[C@H](CCCCN)n3cc([C@@H](N)C(C)CC)nn3)CC2)nc(N2CCN(C(=O)[C@H](Cc3cc4ccccc4[nH]3)n3cc([C@@H](N)C(C)CC)nn3)CC2)n1` (some centres not stated), the inhibition is -33%.

In the case of `COc1ccc(N2CCN(c3ccc4nnc(CCC(=O)Nc5ccc(C)cc5)n4n3)CC2)cc1`, the inhibition was -20%.

For `Nc1nn(-c2ccccc2)c(N)c1N=Nc1ccccc1`, the inhibition is -16%.

`CCC[C@@H](CN1CCC[C@H]1CN1C(N)=NC[C@H]1C(C)C)N1C[C@@H](Cc2ccccc2)N(CCCC2CCCC2)C1=N`: the inhibition is -46%.

Consider `CCCOc1ccccc1-n1sc2c(c1=S)-c1cc(OC)cc3c1N(C(=O)C3=O)C2(C)C`, for which the inhibition is -26%.

`CC(=O)N1CCN(c2ccc(NCc3ccc(-c4ccc(Br)cc4)o3)cc2)CC1`: the inhibition was -23%.

Take `Cc1cc(C)c2nc(C)cc(NN=Cc3ccc(O)cc3)c2c1`: the inhibition was -1%.

With `CC[C@@H](C)[C@@H]1CN([C@@H](C)CN2CCC[C@H]2CN2C(N)=NC[C@H]2C(C)C)C(=N)N1CCc1ccc(Cl)c(Cl)c1`, the inhibition was -48%.

Consider `C#CCOCCOCCOCCNc1nc(N2CCN(C(=O)CCCCCCCCCCNC(=O)Cn3cc(CCCCCN)nn3)CC2)nc(N2CCN(C(=O)CCCCCCCCCCNC(=O)Cn3cc(CCCCCN)nn3)CC2)n1`, for which the inhibition is -99%.

Turning to `COc1ccc(N2CCN(CCC(O)c3ccc4ccccc4c3)CC2)cc1` (configuration not stated), the inhibition is -79%.

With `CN1CCN(c2ccc(NC(=O)COc3cccc4ccccc34)cc2)CC1`, the inhibition is 15%.

With `CC(C)C[C@@H]1CN=C(N)N1C[C@@H]1CCCN1C[C@@H](C(C)C)N1C[C@@H](Cc2ccccc2)N(CCc2ccc(Cl)c(Cl)c2)C1=N`, the inhibition was -72%.

With `COc1ccc2cc1Oc1ccc(cc1)C[C@H]1c3cc(c(OC)cc3CCN1C)Oc1c(O)c(OC)cc3c1[C@H](C2)N(C)CC3`, the inhibition was 0%.

With `CN(C)c1ccc(C(O)P(=O)(OCc2ccccc2)c2ccc(N(C)C)cc2)cc1` (configuration not stated), the inhibition is -57%.

On to `O=C(C1=C[C@@H](c2ccc(C(F)(F)F)cc2)C[C@@H](OCCCCO)O1)N1CCN(Cc2ccc3c(c2)OCO3)CC1`, for which the inhibition is -20%.

With `C[C@H]1CN([C@@H](C)CO)C(=O)Cc2cc(NC(=O)CCN3CCOCC3)ccc2O[C@@H]1CN(C)Cc1ccc(Oc2ccccc2)cc1`, the inhibition was -27%.

For the compound `COc1ccc(-c2c(-c3ccccc3)c(C(=O)C(=O)NCCCN(C)C)n3ccc4cc(OC)c(OC)cc4c23)cc1OC`, the inhibition is -15%.

Take `C[C@H]1CN([C@@H](C)CO)C(=O)c2cccc(NS(=O)(=O)c3ccc(Cl)cc3)c2O[C@@H]1CN(C)CC1CCCCC1`: the inhibition is -24%.

Take `CN(C)CCN1C(=O)C(O)=C(C(=O)c2cc3ccccc3o2)C1c1ccc(N(C)C)cc1` (configuration not stated): the inhibition was -47%.

For the compound `COc1ccc(NC(=O)c2ccc(-c3ccc(-c4noc(C)n4)cc3C)cc2)cc1N1CCN(C)CC1`, the inhibition was -16%.

`CN(C)c1ccc(C(CNC(=O)c2ccccc2F)c2c[nH]c3ccccc23)cc1` (configuration not stated): the inhibition was -10%.

(Values after PubChem BioAssay AID624481 (The Scripps Research Institute Molecular Screening Center, 2012).)
